USP1-UAF1 inh = Inhibitors of USP1/UAF1: Primary Screen | Ubiquitin carboxyl-terminal hydrolase 1 (Homo sapiens), O94782 | recombinant USP1/UAF1, Ub-Rhodamine cleavage fluorescence | Potency, µM (titrated, usually from 57.1 µM), without a hit: at the top dose activity change, negative = inhibition, actives largely listed as inhibitors | actives 0.23% (n = 390,000); note: potency is the fitted concentration of half-maximal effect; % is set by controls: 0 for no effect and ±100 for the full control effect; nearly all actives have a fitted effect of over 60% in size
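USP1/UAF1 complex at 1 nM was preincubated with compound for 15 min at room temperature, then Ub-Rho substrate (150nM final) was added. Fluorescence (480/540 nm) was read kinetically, 6 reads every 60 seconds.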
PGK inhibitor = qHTS Assay to Find Inhibitors of Phosphoglycerate Kinase | Phosphoglycerate kinase, glycosomal (Trypanosoma brucei brucei), P07378 | AID 602233, 2012 | actives 0.043% (n = 380,000) | Potency, µM (doses to about 57.5 µM), without a hit: top-dose activity change, negative = inhibition, most hits filed as inhibitors | PGK/GAPDH coupled, Kinase-Glo luminescence, 60 min; note: potency is the fitted concentration of half-maximal effect; % is set by controls: 0 for no effect and ±100 for the full control effect; nearly all actives have a fitted effect of over 60% in size
Target sequence (P07378 whole entry, looked up): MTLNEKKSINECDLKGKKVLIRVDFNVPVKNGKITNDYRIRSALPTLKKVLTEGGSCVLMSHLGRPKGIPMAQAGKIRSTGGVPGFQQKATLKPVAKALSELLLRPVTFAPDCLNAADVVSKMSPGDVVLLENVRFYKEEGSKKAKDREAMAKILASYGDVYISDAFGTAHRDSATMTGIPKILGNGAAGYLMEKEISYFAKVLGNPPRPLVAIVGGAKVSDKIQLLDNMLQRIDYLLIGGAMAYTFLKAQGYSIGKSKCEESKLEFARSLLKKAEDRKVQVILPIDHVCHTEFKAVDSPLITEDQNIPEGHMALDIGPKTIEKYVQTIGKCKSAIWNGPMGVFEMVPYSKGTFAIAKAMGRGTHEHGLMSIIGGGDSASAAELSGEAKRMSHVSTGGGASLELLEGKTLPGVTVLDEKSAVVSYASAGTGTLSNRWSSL
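Luminescent ATP detection (Kinase-Glo Plus) follows a 60-minute room-temperature incubation, with wells lacking PGK as controls. Buffer: 100 mM TEA (pH 7.6), 5 mM MgCl2, 0.01% Tween-20. Coupling enzyme GAPDH (100 nM final) supplies unstable 1,3-BPG in-well.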
PI4K2A block = qHTS for small molecular inhibitors of PI4K2A | Phosphatidylinositol 4-kinase type 2-alpha (Homo sapiens), Q9BTU6 | purified PI4K2A, ADP-Glo luminescence, 1 h; hits give low values | activity change, negative = inhibition, % at 76.9 µM | actives 0.13% (n = 420,000) | AID 1346378, 2018; in the data active = activity change below about -50%; inconclusive = mostly about -30% to -49%;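 note: -100% = wells without enzyme as full effect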
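ADP-Glo luminescence measured ADP generated by PI4K2A enzyme (4 ug/mL before mixing) with 1.2 mM PI substrate (pre-mix) and 300 microM ATP (pre-mix). Tris pH7.5 buffer with MgCl2, Triton X-100; 1 h reaction at ambient temperature.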
GLS inh = qHTS for Inhibitors of Glutaminase (GLS). GLS enzymatic activity, qHTS titration. AID 624170, 2012. Potency, µM (highest dose often 45.5 µM), inactives show at the highest dose activity change, negative = inhibition, actives largely listed as inhibitors. actives 0.21% (n = 410,000); note: potency is the fitted concentration of half-maximal effect; % is set by controls: 0 for no effect and ±100 for the full control effect
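Coupled fluorescence readout: glutamate oxidase/HRP/Amplex Red detect glutamate formed by hKGA from L-glutamine (1 mM solution added). Buffer 45 mM KH2PO4 pH 8.2, 0.02% Tween-20; reads at t0 and 30 min RT.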
GLS hit conf = qHTS for Inhibitors of Glutaminase (GLS): Hit Confirmation; shares compounds with GLS inh; biochemical glutaminase enzyme inhibition assay; Potency, µM (series often up to 46.1 µM), for inactives: at the top dose activity change, negative = inhibition, most hits filed as inhibitors; 35 tested, under 10 active; AID 624261, 2012; calls by dose curve
HRP GOx counter = qHTS for Inhibitors of Glutaminase (GLS): Hit Confirmation in HRP Counterscreen; shares compounds with GLS inh; HRP/glutamate oxidase coupled Amplex Red fluorescence counterscreen; activity change, negative = inhibition, % at 46.1 µM; 35 tested, under 10 active
HEK293 tox = qHTS for Inhibitors of Glutaminase (GLS): Hit Confirmation using Cytotoxicity; shares compounds with GLS inh; HEK-293 viability, CellTiter-Glo luminescence, 24 h; activity change, negative = cytotoxicity, % at 46.1 µM; 35 tested, under 10 active
Numbers without * were called inactive; i = inactive; ? = inconclusive; nt = no result shown. Compounds with a hit are over-represented: about 0.53% of the library has one in this group of screens. Unless noted, calls come from the whole dose curve; as a rule, active = well fitted curve in the direction sought with a large enough effect; inconclusive = small, poorly fitted or top-dose-only effect, or another doubt; inactive = no such curve, though single readings can be large; an effect the other way counts as inactive or inconclusive.

SMILES	USP1-UAF1 inh	PGK inhibitor	PI4K2A block	GLS inh	GLS hit conf	HRP GOx counter	HEK293 tox
O=c1cc(-c2ccccc2)oc2cc(O)ccc12	-3%	i	-4	1%	nt	nt	nt
CCN(CC)c1ccc(N)cc1S(=O)(=O)Nc1ccccc1OC	-11%	2%	-1	7.1µM*	-5%	?	3
CC1CC(=O)NN=C1c1ccc(NCC(C)(C)NCC(O)COc2cc(Cl)ccc2C#N)cc1 (stereo unspecified)	nt	nt	0	nt	nt	nt	nt
CCCC(CCC)(C(=O)OCC)C(=O)OCC	nt	nt	-5	nt	nt	nt	nt
Cc1ccc(NS(=O)(=O)c2cc(C(=O)O)ccc2Cl)cc1	-14%	2%	-2	11µM*	?	-3	-5
CCOc1cc(/C=N/N2CCN(Cc3ccccc3)CC2)ccc1O	-14%	-10%	1	?	nt	nt	nt
O=c1oc2cc(OCc3ccc([N+](=O)[O-])cc3)ccc2c2c1CCCC2	-5%	0%	8	2%	nt	nt	nt
COc1ccccc1NC(=O)c1cc(S(=O)(=O)NCc2ccccc2)ccc1F	-16%	7%	-10	?	6%	-1	3
COc1ccc(Br)cc1CNc1ccc(O)cc1	?	-6%	-50*	43%	nt	nt	nt
CC(c1ccc(Cl)cc1)n1c(-c2ccc3ccccc3n2)n[nH]c1=S (stereo unspecified)	-20%	-2%	7	?	nt	nt	nt
COc1cccc(NC(=O)CSc2nc3n[nH]c(C)c3c(=N)n2-c2cccc(OC)c2)c1	-14%	-5%	5	-1%	nt	nt	nt
C=CCn1c(=O)n([C@@H]2O[C@H](CO)[C@@H](O)[C@H]2O)c2nc(N)[nH]c(=O)c21	nt	nt	-5	nt	nt	nt	nt
NC(=O)COc1ccc(Nc2nnc(-c3ccc(O)cc3)c3ccccc23)cc1	-16%	2%	-2	7.9µM*	nt	nt	nt
COc1ccc(OC)c(S(=O)(=O)Nc2ccccc2O)c1	6%	-2%	3	10µM*	?	?	-2
Cc1c(C)c2cc(Cl)c(O)c(CN(C)C)c2oc1=O	-2%	-1%	-9	-8%	nt	nt	nt
O=C(NN1C(=O)/C(=C/C=C/c2ccccc2)SC1=S)c1ccncc1	-18%	-9%	-7	-2%	nt	nt	nt
C[C@@H](C(=O)O)c1ccc(C2CCCCC2)c2ccccc12	nt	nt	nt	1%	nt	nt	nt
CCN(CC)c1ccc(NC(=O)COc2ccccc2C#N)cc1S(=O)(=O)Nc1ccccc1OC	-13%	-5%	1	?	-1%	-3	-10
CCOC(=O)c1c(C)sc(-c2c(-c3ccc(OC)c(F)c3)[nH]c3c2c(=O)[nH]c(=O)n3C)c1O	22µM*	-3%	-1	32%	nt	nt	nt
CCN(CC)c1ccc2cc(C=O)c(=O)oc2c1	16µM*	-4%	3	60%	nt	nt	nt
CCN(CC)c1ccc(N)cc1S(=O)(=O)Nc1ccc(OC)cc1	-11%	-5%	-6	?	-2%	?	8
COc1cc(C)c2c(c1C=O)Oc1c(c(C)c(O)c3c1C(O)OC3=O)OC2=O (stereo unspecified)	16µM*	?	?	-5%	nt	nt	nt
Cc1ccc(S(=O)(=O)Nc2ccccc2/C=N/c2nc3ccccc3n2C)cc1	-15%	-1%	-6	?	?	7	-7
CCOC(=O)c1cc(-c2ccccc2)n(CCC(=O)Nc2ccc(Cl)c(C(F)(F)F)c2)c1C	10%	1%	-1	3%	nt	nt	nt
NS(=O)(=O)c1cc(C(=O)NC2CCSc3ccccc32)ccc1Cl (stereo unspecified)	?	1µM*	-17	?	nt	nt	nt
SMILES	USP1-UAF1 inh	PGK inhibitor	PI4K2A block	GLS inh	GLS hit conf	HRP GOx counter	HEK293 tox
CC(C)C(=O)Nc1cccc(C(F)(F)F)c1	nt	nt	1	nt	nt	nt	nt
O=C(O)c1ccccc1-c1ccc(/C=C/c2cc(C(F)(F)F)[nH]c(=O)n2)o1	28µM*	i	-8	-4%	nt	nt	nt
CCOC(=O)C1CCCN(S(=O)(=O)c2cc(-c3onc(C)c3C)ccc2OC)C1 (stereo unspecified)	?	0%	2	8%	nt	nt	nt
COc1ccc2c(c1OC)C(=O)N(c1cccc(C)c1)C2=O	-2%	3%	-6	0%	nt	nt	nt
O=S(=O)(Nc1ccccc1O)c1cccc2cccnc12	-20%	7%	3	?	-3%	?	-5
COc1ccc(C2C(C(=O)c3cccs3)=C(O)C(=O)N2c2nncs2)cc1 (stereo unspecified)	2µM*	1%	4	4%	nt	nt	nt
Cc1ccc(NC(=O)C2CCN(C(=O)NC3CCCCC3)CC2)cc1Cl	-10%	0%	0	-11%	nt	nt	nt
CCOC(=O)/C(=C/c1ccc(N2CCC(c3ccccc3)=N2)cc1)C(C)=O	4.5µM*	-2%	-3	-7%	nt	nt	nt
O=C(O)c1ccccc1NS(=O)(=O)c1cccc(-n2sc3ccccc3c2=O)c1	?	-3%	-18	7.1µM*	5.2µM*	11	8
Oc1ccccc1C1Nc2cccc3cccc(c23)N1	-24%	-8%	0	8%	nt	nt	nt
Cc1cc(C)cc(NC2=C(N)C(=O)c3ccccc3C2=O)c1	?	-10%	-50*	8%	nt	nt	nt
NS(=O)(=O)c1ccc(CNS(=O)(=O)c2cc(C(=O)O)ccc2Cl)cc1	-10%	-9%	6	11µM*	5.8µM*	-1	-12
O=C1/C(=C/c2ccc(O)c(O)c2)Oc2cc(O)ccc21	-20%	-13%	0	8.9µM*	nt	nt	nt
O=C(Nc1ccccc1O)c1cccc(S(=O)(=O)Nc2ccccc2O)c1	15%	-5%	-3	10µM*	?	?	1
Cc1cccc(N2CCN(C(=O)c3nn(C)c4c3CSc3ccccc3-4)CC2C)c1 (stereo unspecified)	?	9%	-3	-5%	nt	nt	nt

High-throughput results: PubChem BioAssay, National Center for Advancing Translational Sciences (NCATS)
